High-throughput results (PubChem BioAssay)
Compounds with a hit are over-represented: about 2.3% of the library has one in this group of screens.
M1 antag: human CHRM1 antagonism. hit rate 1.3% among 360,000. CHO-K1 hM1, Fluo-8 calcium fluorescence, ACh EC80 antagonist. inhibition, % at 3 µM. AID 588852;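 active = percent inhibition above its own plate's cutoff, namely the mean of that plate's compound wells plus 3 SD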;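 also: peak over basal fluorescence ratio during 140 s after agonist addition; 0% = ACh EC80 plus DMSO and 100% = DMSO alone without agonist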
Target sequence (P11229 whole entry, looked up): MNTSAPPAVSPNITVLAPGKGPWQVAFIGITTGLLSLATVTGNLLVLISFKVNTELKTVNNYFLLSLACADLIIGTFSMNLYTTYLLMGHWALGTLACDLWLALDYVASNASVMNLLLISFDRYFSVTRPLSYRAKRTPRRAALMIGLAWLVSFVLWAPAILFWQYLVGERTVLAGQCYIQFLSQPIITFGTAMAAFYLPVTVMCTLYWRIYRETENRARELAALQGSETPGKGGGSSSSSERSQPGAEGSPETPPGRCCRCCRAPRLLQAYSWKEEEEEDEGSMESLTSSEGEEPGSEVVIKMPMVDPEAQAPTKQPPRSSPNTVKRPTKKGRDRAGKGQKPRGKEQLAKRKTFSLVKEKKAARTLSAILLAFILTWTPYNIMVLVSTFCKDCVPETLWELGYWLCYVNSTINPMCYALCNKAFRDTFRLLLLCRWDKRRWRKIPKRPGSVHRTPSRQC
CHRM1 agonist: activates human CHRM1 receptor; AID 588814; hit rate 0.33% among 360,000; CHO-K1 hM1, Fluo-8 calcium fluorescence, agonist mode; 0% DMSO, 100% acetylcholine EC100; P11229; activation, % at 3 µM;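 active = activation above the run's mean compound activation plus 3 SD, cut at about 16% in these data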;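 also: peak over basal fluorescence ratio within a 140 s kinetic read after compound addition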
M1 PAM parental: counter-screen for M1 PAMs: effect in parental CHO-K1 cells. ATP EC20, Fluo-8 calcium fluorescence; 0% at ATP EC20, 100% at ATP max. activation, % at 3 µM. hit rate 0.02% among 360,000. AID 602247;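 active = activation above the run cutoff, the mean activation of all test compounds plus 3 SD, cut at about 40% in these data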;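 also: peak over basal fluorescence ratio in a 140 s read after ATP addition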
M1 PAM: human CHRM1 positive allosteric modulation | P11229 | CHO-K1 hM1, Fluo-8 calcium fluorescence, ACh EC20; 0% = ACh EC20, 100% = maximal ACh | activation, % at 3 µM | hit rate 0.088% among 360,000 | AID 588819; in the data active = activation above about 19%, passing the limit was not always enough
M1 ag parental: nonselective activator or artifact in parental CHO-K1 cells; hit rate 0.48% among 360,000; AID 602248; activation, % at 3 µM; Fluo-8 calcium fluorescence; scaled to maximal ATP response, vehicle zero; in the data active = activation above about 15%;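 also: untransfected CHO-K1 host cells lacking M1 receptor as counterscreen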
CHO-K1 Ca antag: nonselective inhibitor or artifact in parental CHO-K1 cells; hit rate 0.6% among 360,000; inhibition, % at 3 µM; ATP-induced calcium, Fluo-8 fluorescence;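 active = inhibition above a per-plate cutoff, the plate's mean sample inhibition plus 3 SD, cut at about 24% in these data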;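 also: 0% = DMSO plus EC80 ATP and 100% = DMSO alone without ATP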
* marks the source's active call; other numbers are inactive results.

SMILES	M1 antag	CHRM1 agonist	M1 PAM parental	M1 PAM	M1 ag parental	CHO-K1 Ca antag
Cc1ccc(OCC(=O)NNC(=S)NC(=O)C2CCCCC2)c(C)c1	2.2	20.2*	-13.7	-1.3	5.6	-8.3
C[C@H](CO)N1C[C@H](C)[C@@H](CN(C)Cc2ccc(Oc3ccccc3)cc2)Oc2c(NC(=O)c3ccncc3)cccc2C1=O	-3.9	-9.3	46.0*	-0.3	0.8	-31.9
Cc1ccc(CNC(=O)CNS(=O)(=O)c2ccc3c(c2)C(C)(C)C(=O)N3C)cc1	8.6	-2.7	9.8	-2.7	-0.2	3.6
Cc1cccc(-n2cc(-c3ccccc3)c3c(N4CCOCC4)ncnc32)c1	37.9*	-4.7	-8.2	-15.8	4.8	1.2
Nc1c(C(=O)N2CCCCCC2)oc2ccccc12	0.2	-1.2	2.0	4.7	0.7	0.3
CC(C)c1ccc(NC(=O)[C@@H](C)NC(=O)[C@@H]2Cc3ccccc3CN2)cc1	37.4*	-4.8	15.8	-22.6	1.3	-16.9
O=C(Nc1ccccc1)OCCCCCOC(=O)Nc1ccccc1	-6.1	-5.1	-0.2	-4.1	8.9	25.8*
c1ccc(C2[C@H]3CN(Cc4cccnc4)[C@H](c4ccccc4)C34CC2(c2cccnc2)C4)cc1 (stereo partly drawn)	39.9*	-10.6	-7.7	-31.2	-0.7	-3.0
CC(Oc1ccc(F)cc1)C(=O)Nc1ccc(S(=O)(=O)NC2=NCCCCC2)cc1 (stereo not drawn)	-3.8	23.6*	-11.1	3.4	5.0	1.9
Cc1ccc(S(=O)(=O)N2CCc3ccccc3CC2)cc1	23.5	-2.1	-21.2	-13.8	0.8	-1.4
Fc1ccc2c(c1)Sc1ccc(Cl)cc1CC2N1CCN(CCC2OCCO2)CC1 (stereo not drawn)	75.3*	-7.1	15.0	-26.0	1.4	-11.4
COc1ccccc1C(=O)NCCNc1ccc([N+](=O)[O-])cc1Cl	17.8	-4.3	-7.6	-9.5	0.8	19.9
CCOC(=O)C1=C(CC)Nc2ccccc2N=C1NC(=O)Nc1ccc(Cl)c(Cl)c1	33.1*	5.0	7.4	-16.2	9.9	23.5
Cc1ccc2c(c1)C(=O)C(=O)N2Cc1ccc(Cl)cc1	-6.0	16.9*	14.2	10.1	4.1	-9.3
CCN(CC)c1ccc(C2CC(=O)NC3=C2C(=O)CC(C)(C)C3)cc1 (stereo not drawn)	25.8*	-9.9	4.0	-22.9	-0.6	-2.2
COc1ccc(N=Cc2oc3ccc4ccccc4c3c2O)cc1	15.9	10.6	8.7	-2.9	24.4*	8.9
COc1ccccc1N1CCN(C(=O)C2CCCN(S(=O)(=O)c3ccc4c(c3)oc(=O)n4C)C2)CC1 (stereo not drawn)	25.6	-2.7	-5.4	-24.2	20.6*	14.2
COC(=O)c1ccc(C2c3[nH]c4ccccc4c3C[C@H]3C(=O)N(C)CC(=O)N23)cc1 (stereo partly drawn)	12.1	0.2	-6.8	-1.6	2.3	-15.9
Cc1ccc(NC(=O)C2CCC(N3C(=O)C4CCCCC4C3=O)CC2)cc1 (stereo not drawn)	-4.0	-4.2	20.9	6.5	3.1	-22.4
COCCCN(Cc1ccco1)C(=O)c1cc2c(s1)-c1ccc(Cl)cc1S(=O)(=O)C2	-5.8	-3.2	20.8	9.2	0.6	-10.3
CN1CCN(C(=O)Nc2ccc3c(c2)N(C)C(=O)c2ccccc2S3)CC1	-12.0	-6.8	4.9	8.9	0.4	-17.8
Cc1nc2sccn2c(=O)c1S(=O)(=O)NCC1CCN(Cc2ccccc2Cl)CC1	39.2*	-14.2	16.6	-36.5	0.9	-17.3
COc1cccc(CN2CCCC(C(=O)c3ccc4c(c3)OCO4)C2)c1OC (stereo not drawn)	56.7*	-10.7	15.7	-25.9	1.4	-13.0
COc1ccc(NC(=O)C2(C)Cc3c(-c4ccc(NC(C)=O)cc4)ccnc3O2)cc1OC (stereo not drawn)	-1.2	-1.1	9.2	-0.6	-1.1	3.1
CCCCc1cc(O)c(CCCC)c(O)c1	51.3*	55.2*	-9.3	-16.4	47.2*	48.1*
SMILES	M1 antag	CHRM1 agonist	M1 PAM parental	M1 PAM	M1 ag parental	CHO-K1 Ca antag
Cc1cc2c(cc1C)N(C(=O)CSC1=NCCS1)C(C)(C)c1ssc(=S)c1-2	54.0*	-12.3	9.2	-29.0	-0.7	-18.2
CCCNS(=O)(=O)c1cc2c(cc1Br)CCN2C(=O)CC	-5.6	-3.2	18.5	4.9	0.9	-7.5
Cc1ccc(S(=O)(=O)N2CCC3(CC2)OCCN3S(=O)(=O)c2c(C)cc(C)cc2C)cc1	-3.5	-1.7	-7.9	9.6	0.6	-4.5
Cc1ccc(CN(C)C(=O)COc2ccc(S(=O)(=O)N3CCCC3)cc2[N+](=O)[O-])c(C)c1	-1.9	-4.6	3.9	0.5	1.6	-12.3
Cc1cc(OCC(=O)Nc2ccc(CN3CCOCC3)cc2)ccc1Cl	3.9	-1.1	-10.6	4.6	12.3	11.8
CSCCC(NC(=O)c1ccc(Cl)cc1Cl)C(=O)N(C)Cc1nc2ccccc2c(=O)[nH]1 (stereo not drawn)	-25.8	-2.7	1.9	13.9	0.5	-8.4
CCOC(=O)C1CCCN(Cc2nc(N)nc(Nc3ccccc3OC)n2)C1 (stereo not drawn)	-8.7	19.5*	19.9	14.8	1.0	-10.6
Cc1c(NC(=O)c2cc(C(C)C)on2)c(=O)n(-c2ccccc2)n1C	35.8*	-8.8	-9.1	-20.4	0.3	7.0
C=CCN1C(=O)c2cccc3c(N4CCCCC4)ccc(c23)C1=O	6.3	7.4	1.8	-4.6	10.8	10.6
O=C(Nc1ccccc1)c1cc(C2CCCN(C(=O)c3ccccc3)C2)on1 (stereo not drawn)	-9.0	-8.1	16.8	0.9	1.5	-13.7
CN(C)CCCN(Cc1ccccc1)C(=S)Nc1ccc(SC(F)F)cc1	88.5*	-3.9	19.1	-22.1	5.6	-11.8
Cc1ccc(Nc2nc(N)nc(CN3CCN(c4ccccc4F)CC3)n2)cc1	-11.9	-1.4	10.4	4.0	1.0	-9.4
CC1(C(=O)NS(=O)(=O)c2cccc(Cl)c2)CCN1C(=O)C1CCCCC1 (stereo not drawn)	-6.0	1.9	0.1	10.9	0.8	-0.1
O=C(CCc1nc2ccccc2c(=O)[nH]1)NCCN1C(=O)S/C(=C\c2ccc(Cl)cc2Cl)C1=O	26.1*	-0.4	10.7	-11.2	0.7	2.8
OCCC1CN(CC(c2ccccc2)c2ccccc2)CCN1C1CCCC1 (stereo not drawn)	26.8*	-14.4	3.5	-32.2	0.2	7.9
CN1CCN(C(=O)/C(C#N)=C/c2ccc(F)cc2)CC1	-6.2	-2.1	-9.5	3.3	0.1	-2.9
CCOc1ccc(NC(=O)/C(C#N)=C\c2ccc(N3CCCC3)c(C)c2)cc1	25.2	1.7	0.3	-12.9	4.5	8.1
Cc1cccc(CSC(=N)N)c1	4.5	-7.7	15.1	4.2	0.5	-1.4
COc1ccc(-n2nc(C(=O)NCC(=O)N3CCN(c4ccccn4)CC3)c3ccccc3c2=O)cc1OC	36.6*	-5.4	-11.6	-13.1	5.1	8.5
O=C(O)c1ccc(/C=N/NC(=O)c2ccc(CN3c4cccc5cccc(c45)S3(=O)=O)cc2)cc1	-12.2	7.3	9.1	4.8	0.4	-7.8
CC(=O)Nc1c(NC(C)C)c2ccccc2oc1=O	-9.8	1.4	13.6	13.7	3.5	-18.3
CC(C)NC(=O)c1ccc2c(c1)N(Cc1ccccc1)C(=O)C(C)(C)O2	7.1	-3.4	-2.4	-0.2	0.4	24.4*
COc1ccc(N(CC(=O)Nc2ccc(OC)c(Cl)c2)S(=O)(=O)c2c(C)noc2C)cc1	3.3	-1.4	16.1	-3.4	2.9	-4.7
CN1CCC(Oc2ccccc2Sc2ccc(C(F)(F)F)cc2)CC1	63.5*	-10.5	13.8	-24.4	0.7	-5.3
COc1cc(C(=O)Nc2nnc(CC(=O)NCc3ccccc3)s2)cc(OC)c1OC	-7.7	-1.7	8.8	12.7	0.0	-4.0
